TDP1 block: blocks human tyrosyl-DNA phosphodiesterase 1; hit rate 0.28% among 350,000; AID 485290; recombinant TDP1, AlphaScreen DNA substrate cleavage; Q9NUW8; Potency, µM (titrated, usually from 130 µM), actives largely listed as inhibitors; note: nearly all actives have a fitted effect of over 40% in size
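E. coli-derived human Tdp1, 1 nM final. Cpd preinc 15 min RT; substrate 15 nM final, 5 min RT; AS bead mix 10 ug/ml final, 10 min RT. Signal loss = tyrosine-FITC cleavage. No-enzyme wells = max signal.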
TDP1 cell noCPT: qHTS for Inhibitors of human tyrosyl-DNA phosphodiesterase 1 (TDP1): qHTS in cells in absence of CPT; DT40 Tdp1-/- hTDP1 cells, no CPT, ATP luminescence, 48 h; Potency, µM (top dose mostly 46.2 µM), hits mostly inhibitors; hit rate 15% among 420,000; note: nearly all actives have a fitted effect of over 55% in size
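A cellular qHTS used chicken DT40 cells lacking endogenous Tdp1 but carrying stably transfected human TDP1. Compounds were applied without camptothecin, and cell growth kinetics were judged by ATP-dependent luminescence after ≥48 hr.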
DT40 TDP1 CPT: DT40-hTDP1 cell growth loss with CPT; chicken DT40 Tdp1-/-;hTDP1 cells + 20 nM CPT, ATP luminescence, 48 h; Potency, µM (doses to about 46.2 µM), most hits filed as inhibitors; hit rate 12% among 420,000; AID 686979; note: nearly all actives have a fitted effect of over 55% in size
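Cell growth measured by CellTiter-Glo luminescence after a minimum 48 h, 37 C compound exposure with 20 nM CPT in Tdp1-knockout DT40 cells stably expressing hTDP1, seeded 400/well; qHTS titration format.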
ClpP mod: qHTS Assay for Activators of ClpP; Potency, µM (series often up to 57.5 µM); ATP-dependent Clp protease proteolytic subunit (Bacillus subtilis (strain 168)), P80244; hit rate 1.9% among 340,000; purified B. subtilis ClpP, FRET peptide cleavage, 20 min; AID 651965, 2013; active = well fitted falling curve with a large enough effect; inconclusive = small, poorly fitted or top-dose-only effect; inactive = no such curve, though single readings can be large or run the other way; note: the source files actives as falling curves though it sought activators and does not explain the sign; nearly all actives have a fitted effect of over 65% in size
Target sequence (P80244 whole entry, looked up): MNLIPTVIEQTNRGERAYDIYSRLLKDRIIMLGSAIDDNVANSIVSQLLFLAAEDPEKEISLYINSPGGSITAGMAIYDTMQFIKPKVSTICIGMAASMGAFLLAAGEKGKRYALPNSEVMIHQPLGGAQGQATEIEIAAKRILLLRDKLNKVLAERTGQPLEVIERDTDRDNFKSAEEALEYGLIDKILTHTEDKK
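Buffer: 100 mM Tris/HCl pH8, 100 mM KCl, 0.05% low protease BSA, 2.5% glycerol, 0.01% Tween-20. ClpP 10 microg/mL final; 20 min RT; delta FRET normalized to ADEP and DMSO controls.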
Of the large screens only hits and unclear results are named; the others gave an inactive call. The list is not random: actives were taken first. Their share in the collection is about 17%. Unless noted, calls come from the whole dose curve; as a rule, active = well fitted curve in the direction sought with a large enough effect; inconclusive = small, poorly fitted or top-dose-only effect, or another doubt; inactive = no such curve, though single readings can be large; an effect the other way counts as inactive or inconclusive.

Cn1cnnc1SC1c2cccc3cccc(c23)C1NS(=O)(=O)c1ccccc1 (configuration not stated)	none
O=C(NC(=S)Nc1ccc2[nH]c(=O)[nH]c2c1)c1ccccc1[N+](=O)[O-]	none
CC1CCc2c(sc(NC(=O)Cn3nnc(-c4ccc(C(F)(F)F)cc4)n3)c2C#N)C1 (configuration not stated)	none
COc1cccc(C(=O)NCc2ccco2)c1	none (no result: TDP1 block)
Cc1cccc(-n2ncc3c2CCCC3NC(=O)C2(C(N)=O)CC2)c1C (configuration not stated)	TDP1 cell noCPT inconclusive, DT40 TDP1 CPT 10.3µM
CC(C)S(=O)(=O)c1oc(-c2ccc(F)cc2)nc1S(=O)(=O)c1ccccc1	TDP1 cell noCPT 0.46µM, DT40 TDP1 CPT 0.73µM
Cc1cccc2cc(/C=C3\N=C(c4ccccc4)OC3=O)c(N3CCOCC3)nc12	TDP1 cell noCPT 23.1µM, DT40 TDP1 CPT inconclusive
CCCC(C(=O)NC(C)(C)C)N(CC1CCCO1)C(=O)CNS(=O)(=O)c1ccc(F)cc1 (configuration not stated)	none (no result: TDP1 block, ClpP mod)
CC(C)C(=O)NCCc1nc2ccccc2n1CCc1ccccc1	TDP1 cell noCPT 21µM, DT40 TDP1 CPT inconclusive (no result: ClpP mod)
COc1cc2cc(CCCOC(=O)c3cc(OC)c(OC)c(OC)c3)oc(=O)c2cc1OC	TDP1 cell noCPT inconclusive
COc1ccc(/C=C2\SC(=S)N(CC(=O)NC3C=CS(=O)(=O)C3)C2=O)cc1 (configuration not stated)	TDP1 cell noCPT 3.66µM, DT40 TDP1 CPT 6.51µM
COc1ccc2c(c1)CCCN2S(=O)(=O)c1ccc(Cl)cc1	TDP1 cell noCPT 15µM, DT40 TDP1 CPT 23µM
C=C(C)C1Cc2c(C)nn(-c3ccccc3)c2C1 (configuration not stated)	none
CC(C)CN(C(=O)CSc1nnc2ccccn12)C1CCS(=O)(=O)C1 (configuration not stated)	none
COc1ccccc1NC(=O)C1=C(C)Nc2nc(SCc3cc(C)ccc3C)nn2C1c1ccccc1 (configuration not stated)	DT40 TDP1 CPT 12µM
COc1ccc(N(C(=O)c2ccco2)C(C(=O)NC2CCCCC2)c2cccs2)cc1OC (configuration not stated)	TDP1 cell noCPT inconclusive, DT40 TDP1 CPT inconclusive
O=C(NCc1ccco1)c1ccc2c(c1)C(=O)N(Cc1ccccc1)C2=O	ClpP mod 28µM
O=CN/N=C/c1c(O)ccc2ccccc12	TDP1 cell noCPT 6.5µM, DT40 TDP1 CPT 7.3µM
COc1ccc(C)cc1Nc1n[n+](-c2ccccc2)c(-c2ccc(OC)c(OC)c2OC)s1	TDP1 cell noCPT 18µM, DT40 TDP1 CPT 16µM (no result: TDP1 block)
COc1cccc(N2CCN(C(=O)c3cnn(-c4ccccc4Cl)c3C3CCN(C(=O)OC(C)(C)C)CC3)CC2)c1	TDP1 cell noCPT 21µM, DT40 TDP1 CPT inconclusive
COc1ccc(NC(=O)Cn2ncc(Cl)c(Cl)c2=O)cc1S(=O)(=O)N1CCOCC1	TDP1 cell noCPT 10µM, DT40 TDP1 CPT 12µM
COc1ccc(C#Cc2cnc3c(c2)C(=O)N([C@H](C)CO)C[C@@H](C)[C@H](CN(C)C(=O)CN(C)C)O3)cc1	none (no result: TDP1 block)
Cc1cc(Br)c(NC(=O)CN2CCCC2)c(Br)c1	none (no result: ClpP mod)
CC(C)(C)c1ccc(C(=O)N2CCC(c3nc4ccccc4o3)CC2)cc1	TDP1 cell noCPT 15µM, DT40 TDP1 CPT 21µM
O=C1C(C2=NC(C(=O)O)C3C(=O)N(c4ccccc4)C(=O)C23)=C(O)c2ccccc21 (configuration not stated)	none
N#CC1=C(N)NC(SCC(=O)Nc2ccc(Br)cc2)=C(C#N)C12CCCCC2	TDP1 cell noCPT inconclusive, DT40 TDP1 CPT 25.9µM
CCC(=O)Nc1ccc(C(=O)Cn2ncc(Cl)c(Cl)c2=O)cc1	TDP1 cell noCPT 6.5µM, DT40 TDP1 CPT 5.2µM
Cc1ccc(C2(C)NC(=O)N(CC(=O)Nc3ccc(-c4nc5ccc(C)cc5s4)cc3)C2=O)cc1 (configuration not stated)	TDP1 cell noCPT 10.3µM, DT40 TDP1 CPT inconclusive
Cc1onc(-c2ccccc2)c1C(=O)Nc1nnc(-c2ccncc2)s1	ClpP mod 32µM
Cn1c(=O)cc(SCC(=O)Nc2cccc(C#N)c2)c2ccc(Cl)cc21	none
C[C@@H]1CN([C@@H](C)CO)S(=O)(=O)c2ccc(Br)cc2O[C@H]1CN(C)C(=O)c1cccc(F)c1	TDP1 cell noCPT inconclusive (no result: TDP1 block)
CCN1C(=O)[C@H]2[C@@H](c3ccc(-c4ccc(F)cc4)c(OC)c3)N[C@@](Cc3ccccc3)(C(=O)OC)[C@H]2C1=O	none
COc1ccc([C@H]2CC(=O)C=C(c3cc(OC)ccc3OC)C2)cc1	TDP1 cell noCPT 15µM, DT40 TDP1 CPT 13µM
O=C(Nc1cccc(C(F)(F)F)c1)NC1CCCCC1	TDP1 cell noCPT inconclusive, DT40 TDP1 CPT 23µM
CC(C)NC(=O)CN1CCN(C(c2cc3ccccc3o2)c2nnnn2C(C)(C)C)CC1 (configuration not stated)	none (no result: TDP1 block)
Cc1cccc2[nH]c(SCC(=O)N3CCOCC3)nc12	none
Cc1cc(C=O)c(C)n1-c1ccc(N2CCOCC2)c([N+](=O)[O-])c1	TDP1 cell noCPT inconclusive, DT40 TDP1 CPT inconclusive (no result: ClpP mod)
O=C(NCCO)c1ccc2[nH]c3ccccc3c2c1	ClpP mod 25µM
COc1ccc(C(C)C)cc1S(=O)(=O)NCCc1c(C)[nH]c2ccc(C)cc12	TDP1 cell noCPT inconclusive, DT40 TDP1 CPT inconclusive
CCOc1ccc(C(=O)NCCn2cc(SCC(=O)Nc3ccccc3)c3ccccc32)cc1	TDP1 cell noCPT 23µM, DT40 TDP1 CPT inconclusive
COC(=O)CNc1nc(Cl)nc(NC2CCCCC2)n1	none (no result: TDP1 block)
Cc1ccc(OCc2nnc(SCC(=O)c3ccccc3)n2-c2ccccc2)cc1	TDP1 cell noCPT inconclusive, DT40 TDP1 CPT inconclusive
COc1ccc(OC)c(C(=O)Nc2c(O)ccc3ccccc23)c1	TDP1 cell noCPT 16.4µM, DT40 TDP1 CPT 20.6µM (no result: TDP1 block)
O=C(COC(=O)c1cccs1)NC1CCCC1	none (no result: ClpP mod)
CN(N=Nc1nc[nH]c1C(=O)NN)C1CCCCC1	none (no result: TDP1 block)
CCC(=O)NC(=S)Nc1ccc(-c2nc3ccc(C)cc3s2)cc1	TDP1 cell noCPT inconclusive, DT40 TDP1 CPT 20.6µM
O=c1c2ccccc2nc(-c2ccco2)n1CCc1ccc(O)cc1	TDP1 cell noCPT 5.8µM, DT40 TDP1 CPT inconclusive (no result: TDP1 block)
COc1cc(C(=O)NNC(=S)NCc2ccco2)cc(OC)c1OC	none
O=c1[nH]ncn1-c1ccccc1	none (no result: ClpP mod)
COc1ccccc1NC(=S)NCCc1ccccc1	TDP1 cell noCPT 21µM
Clc1cccc(/C=N/Nc2nc(Cl)nc3ccccc23)c1	TDP1 cell noCPT inconclusive, DT40 TDP1 CPT 23µM
CC(=O)O[C@@]12CO[C@@H]1C[C@H](O)[C@@]1(C)C(=O)[C@H](O)C3=C(C)[C@@H](OC(=O)[C@H](O)[C@@H](NC(=O)OC(C)(C)C)c4ccccc4)C[C@@](O)([C@@H](OC(=O)c4ccccc4)[C@H]21)C3(C)C	TDP1 cell noCPT 0.0012µM, DT40 TDP1 CPT 0.0011µM (no result: TDP1 block, ClpP mod)
c1ccc(-c2ccccc2OCCN2CCCC2)cc1	none (no result: ClpP mod)
Cc1ccc(NC(=O)c2nc(S(C)(=O)=O)ncc2N(Cc2cccc(F)c2)Cc2ccco2)cc1C	TDP1 cell noCPT inconclusive, DT40 TDP1 CPT inconclusive
Cc1cc(C(=O)CSc2nnnn2-c2ccccc2)c(C)n1CCc1ccccc1	TDP1 cell noCPT inconclusive

Screening results: PubChem, National Center for Advancing Translational Sciences (NCATS)
